Holding throughout (assay type): functional
The target in test [1] is Solute carrier family 2, facilitated glucose transporter member 1 (Homo sapiens) (UniProt P11166). The test can be described thus: ST_JUDE_LEISH: Cytotoxicity at 2uM final concentration against transgenic Leishmania Mexicana promastigotes LmGLUT1 that are glucose transport deficient and complemented with the human glucose transporter GLUT1. Activity is measured by DNA content using SYBR green in vitro.

In test [2] the target is Hexose transporter 1 (Plasmodium falciparum) (UniProt O97467). Nature of the test: ST_JUDE_LEISH: Cytotoxicity at 2uM final concentration against transgenic Leishmania Mexicana promastigotes LmPfHT that are glucose transport deficient and complemented with the Plasmodium falciparum hexose transporter. Activity is measured by DNA content using SYBR green in vitro.
Test [3] deals with Glucose transporter (Leishmania mexicana) (UniProt O61059). The test can be described thus: ST_JUDE_LEISH: Cytotoxicity at 2uM final concentration against transgenic Leishmania Mexicana promastigotes LmGT2 that are glucose transport deficient and complemented with the L. Mexicana glucose transporter 2. Activity is measured by DNA content using SYBR green in vitro.

Chain of Solute carrier family 2, facilitated glucose transporter member 1 (Homo sapiens) (P11166 whole entry): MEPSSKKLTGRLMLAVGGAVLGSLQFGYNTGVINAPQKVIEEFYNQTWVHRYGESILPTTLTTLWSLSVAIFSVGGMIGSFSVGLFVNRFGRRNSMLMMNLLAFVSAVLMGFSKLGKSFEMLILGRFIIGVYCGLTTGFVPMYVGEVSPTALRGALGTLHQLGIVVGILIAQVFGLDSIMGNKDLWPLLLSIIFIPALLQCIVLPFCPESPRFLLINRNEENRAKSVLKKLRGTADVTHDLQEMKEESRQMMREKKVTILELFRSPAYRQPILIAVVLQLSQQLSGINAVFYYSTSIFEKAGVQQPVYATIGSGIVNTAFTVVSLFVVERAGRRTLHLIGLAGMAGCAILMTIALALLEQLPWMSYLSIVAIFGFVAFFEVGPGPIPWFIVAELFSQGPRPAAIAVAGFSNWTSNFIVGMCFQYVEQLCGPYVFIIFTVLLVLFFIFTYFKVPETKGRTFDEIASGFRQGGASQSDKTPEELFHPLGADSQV

The inhibition is the drop in the measured response relative to a control, in per cent. Turning to `N#Cc1ccc(N[C@@H](CC2CCCCC2)C(=O)Nc2ccc(-c3ccccc3)cc2)c2ccccc12`, the inhibition was determined as 2.38% in test [1], 3.08% in test [2] and 3.75% in test [3].

Take `CN(C)CCCOc1ccc(CN2CC[C@H](NC(=O)c3ccc(Cl)c(Cl)c3)C2)c2ccccc12`: the figures for the inhibition in test [1], in test [2] and in test [3] were -0.55%, 1.01% and 0.71%, respectively.

`CC1CN(c2ccc3[nH]cc(Sc4ccc(-c5cccs5)cc4)c3c2)CC(C)N1` (stereo not drawn): the results for the inhibition in test [1], in test [2] and in test [3] were -0.79%, -1.78% and -1.36%, respectively.

As for `CC(C)(C)Cn1cc(-c2ccc(C(=O)NCCc3ccc(S(C)(=O)=O)cc3)cc2)c(N)n1.CC(C)(C)Cn1ncc(-c2ccc(C(=O)NCCc3ccc(S(C)(=O)=O)cc3)cc2)c1N`, the inhibition in test [1] was found to be 0.21%; in test [2], 1.16%; in test [3], 2.93%.

With `Cc1ccc(Oc2ccc(NC(=O)CNc3ccccc3N3CCCC3=O)cc2)cc1`, the inhibition in test [1] came out at 6%; in test [2], 6.14%; in test [3] it was 5.01%.

For the molecule `Cc1ccccc1CN1CCCN(Cc2ccc(C(=O)Nc3ccc(C(C)(C)C)cc3)cc2)CC1`, the inhibition in test [1] turned out to be 6.33%; in test [2], 3.39%; in test [3] it was 3.55%.

With `Cc1nc(N)nc(N)c1CCCOc1cccc(Cl)c1`, the inhibition in test [1] is 7.39%; in test [2], 7.51%; in test [3] it was -0.98%.

Turning to `Cc1nc2nc(N)nc(N)c2c(C)c1Cc1ccc(C#N)cc1`, the results for the inhibition in test [1], in test [2] and in test [3] were 0.34%, 4.37% and -0.44%, respectively.

On to `CCCNC[C@@H](O)[C@H](Cc1ccccc1)NC(=O)c1cc2c3c(c1)c(CC)cn3CCS(=O)(=O)N2C`, for which the inhibition in test [1] was -2.56%; in test [2], 0.74%; in test [3], 0.44%.

As to `COc1ccc2nccc([C@@H](O)CN3CCC(NC(=O)/C=C/c4cc([N+](=O)[O-])ccc4OC)CC3)c2c1`, the inhibition in test [1] worked out at 1.12%; in test [2] it was 0.92%; in test [3], 0.53%.

On to `CCOc1ccc(-c2noc(-c3c[nH]c4ccccc4c3=O)n2)cc1`, for which the inhibition in test [1] was 1.69%; in test [2], -0.34%; in test [3], 2.82%.

Source of the values: ChEMBL document CHEMBL3433997, “St. Jude Leishmania screening dataset” (2016).
